This note sets out measurements from PubChem BioAssay (Tox21).

A short description of experiment [1]: Nuclear factor erythroid 2-related factor 2/antioxidant responsive element (Nrf2/ARE) small molecule agonists: qHTS cell viability counter screen in human keratinocytes (AID 1919968; active = well fitted curve in the direction sought with a large enough effect in the repeat runs; an effect the other way counts as inactive or inconclusive; note: nearly all actives have a fitted effect of over 55% in size; note: potency is the fitted concentration of half-maximal effect). The procedure, abridged: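 HaCaT ARE reporter line, 1,500 cells/well; 5 h settle, 37 C/5% CO2; cpd in DMSO pinned; 23 h exposure; CellTiter-Fluor, 1 h; fluorescence.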
For orientation: Quantitative high-throughput screening tests each substance at several concentrations.

The target in experiment [2] is Gonadotropin-releasing hormone receptor (Homo sapiens) (UniProt P30968). Briefly: Human gonadotropin-releasing hormone receptor (GnRHR) small molecule agonists, calcium flux assay in GnRHR-HEK293 cells (AID 1920063). Note: nearly all actives have a fitted effect of over 35% in size. The essentials: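 GnRHR-HEK293, 1500 cells/well, 18 h 37 C/5% CO2; Ca dye 1 h 37 C; cpd pinned (DMSO), agonist mode; kinetic FL 480/540, 3 min, 1 s reads; 15 conc, n=3.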
(In general: Calcium assays in cells follow changes in intracellular calcium, usually with a dye or a luminescent sensor.)

For experiment [3], the target named is KiSS-1 receptor (Homo sapiens) (UniProt Q969F8). As to the kind of experiment: Human kisspeptin (KISS1R) small molecule agonists, calcium flux assay in KISS1R-HEK293 cells (AID 1920064; active = well fitted curve in the direction sought with a large enough effect in the repeat runs; an effect the other way counts as inactive or inconclusive). The essentials: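 Stable human KISS1R HEK293 line; 18 h plating, 37 C/5% CO2; calcium dye 1 h 37 C; compound pin transfer; kinetic fluorescence Ex/Em 480/540, 3 min.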
The nature of experiment [4]: G protein-coupled receptor (GPCR) small molecule agonists, calcium flux assay: HEK293 wild type cell line counter screen (AID 1920065). The procedure, abridged:
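Kinetic fluorescence at Ex/Em 480/540, recorded every second over 3 min, served as the read-out after compound addition. Each compound was tested at 15 concentrations in triplicate on cells pre-loaded with calcium dye for 1 h.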

Experiment [5] can be described thus: p53 small molecule agonists, cell-based qHTS assay with rat liver microsomes (AID 1963578). The essentials: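 Metabolic activation by rat liver microsomes and NADPH, each 0.5 mg/mL final, added right after compounds to p53RE-bla reporter cells (4,000/well, plated 5 h earlier). 16 h at 37 C, then LiveBLAzer substrate for 2 h at room temperature in the dark; fluorescence read-out.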

The nature of experiment [6]: p53 small molecule agonists, cell-based qHTS assay with human liver microsomes: qHTS cell viability counter screen (AID 1963579). Note: nearly all actives have a fitted effect of over 45% in size. Note: potency is the fitted concentration of half-maximal effect. The procedure, abridged:
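Metabolic activation used human liver microsomes and NADPH, both 0.5 mg/mL final, over 16 hours at 37 C on p53RE-bla cells (4,000/well). Cytotoxicity measured by CellTiter-Glo luminescence, 30 min at room temperature.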

Experiment [7] in a line: p53 small molecule agonists, cell-based qHTS assay with rat liver microsomes: qHTS cell viability counter screen (AID 1963580). Note: nearly all actives have a fitted effect of over 45% in size. The procedure, abridged:
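HCT-116 p53RE-bla, 4,000 cells/well, 5 h pre-incubation; cpd + rat liver microsomes 0.5 mg/mL + NADPH 0.5 mg/mL (final); 16 h, 37 C; CellTiter-Glo, 30 min RT; luminescence.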

The nature of experiment [8]: p53 small molecule agonists, cell-based qHTS assay: qHTS cell viability counter screen (AID 1963581). Note: nearly all actives have a fitted effect of over 45% in size. The essentials:
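HCT-116 p53RE-bla cells, 4,000/well, plated 5 h before compound pin transfer; 16 h at 37 C; bla substrate 2 h RT; then CellTiter-Glo, 30 min RT, luminescence.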

A short description of experiment [9]: p53 small molecule agonists, cell-based qHTS assay (AID 1963582; active = well fitted activation curve with a large enough effect in the signal ratio in the repeat runs, not every such curve was filed as active; the % refers to the signal ratio). The essentials:
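Reporter line: p53RE-bla. Pre-incubation 5 h, 37 C, 5% CO2; compound (DMSO, pin tool) 16 h, 37 C; B/G FRET substrate 2 h RT; fluorescence intensity read.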

The target in experiment [10] is Beta-2 adrenergic receptor (Homo sapiens) (UniProt P07550). As to the kind of experiment: Adrenergic beta2 receptor (ADRB2) small molecule antagonists, cell-based qHTS assay (AID 1963592). Note: series mostly up to about 92 µM; nearly all actives have a fitted effect of over 50% in size. The essentials:
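Cells (CHO, stable ADRB2 overexpression) incubated 18-20hr at 37C; compounds added from DMSO; agonist mix (1nM isoproterenol, 100uM IBMX, 25uM Ro-20-1724) added; 0.5hr RT; d2-cAMP and anti-cAMP-cryptate added; 1hr RT; 665/615 nm read.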

Experiment [11] concerns the target D(2) dopamine receptor (Homo sapiens) (UniProt P14416). As to the kind of experiment: Dopamine D2 receptor (DRD2) small molecule agonists, cell-based qHTS assay (AID 1963594). Note: nearly all actives have a fitted effect of over 35% in size. The procedure, abridged: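 cAMP accumulation in DRD2-HEK293 cells measured by HTRF after 1 h detection; compounds added 10 min before NKH477 (200nM […]) forskolin-analogue stimulation, 30 min at room temperature, with Ro20-1724 present at 0.1 mM final.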

The target is the same in experiment [12]. As to the kind of experiment: Dopamine D2 receptor (DRD2) small molecule antagonists, cell-based qHTS assay (AID 1963595; active = well fitted inhibition curve with a large enough effect in the signal ratio in the repeat runs, with a control signal flat; the % refers to the signal ratio; note: potency is the fitted concentration of half-maximal effect). The procedure, abridged: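 HEK293 cells stably expressing DRD2, preincubated with 0.1 mM Ro20-1724 and compounds 10 min, were stimulated with 200 nM NKH477 plus 12 nM quinpirole for 30 min at room temperature; cAMP measured by HTRF (665/620 nm).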

The target of experiment [13] is 5-hydroxytryptamine receptor 2A (Homo sapiens) (UniProt P28223). Briefly: 5-hydroxytryptamine receptor 2A (HTR2A) small molecule antagonists, cell-based qHTS assay (AID 1963586). Note: nearly all actives have a fitted effect of over 45% in size. The procedure, abridged:
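Antagonist-mode intracellular calcium assay: DOI (4 nM) added after 5 min compound pre-incubation at room temperature to dye-loaded HTR2A-CHO cells. Fluorescence followed for 3 min, sampled every second.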

The target is the same in experiment [14]. As to the kind of experiment: 5-hydroxytryptamine receptor 2A (HTR2A) small molecule agonists, cell-based qHTS assay (AID 1963587). Note: nearly all actives have a fitted effect of over 30% in size. The procedure, abridged: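 Kinetic calcium-flux fluorescence (2 min, 1 sec intervals) after compound addition in agonist mode. HTR2A-CHO cells were cultured 18 h, then dye-loaded 1 h at 37 C.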
The target in experiment [15] is Muscarinic acetylcholine receptor M1 (Homo sapiens) (UniProt P11229). As to the kind of experiment: Cholinergic receptor muscarinic 1 (CHRM1) small molecule antagonists, cell-based qHTS assay (AID 1963588). Note: nearly all actives have a fitted effect of over 40% in size. Note: potency is the fitted concentration of half-maximal effect. The essentials:
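CHRM1-CHO calcium-flux assay, antagonist mode. Cells were seeded 18 h, dye-loaded 1 h at 37 C and given compound for 5 min at RT, then acetylcholine was added at 50nM. FDSS fluorescence was read 3 min; 15 concentrations, three runs.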

For experiment [16] the target is unchanged. Briefly: Cholinergic receptor muscarinic 1 (CHRM1) small molecule agonists, cell-based qHTS assay (AID 1963589). Note: nearly all actives have a fitted effect of over 35% in size. The essentials:
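Human M1 in stable CHO line; 18 h plating, 1 h dye load 37 C; cpd added (agonist mode); Ca2+ fluorescence kinetic read, 1 s intervals; 15 conc, 3 runs.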

In experiment [17] the target is Beta-2 adrenergic receptor (Homo sapiens) (UniProt P07550). Briefly: Adrenergic beta2 receptor (ADRB2) small molecule agonists, cell-based qHTS assay (AID 1963593).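 Note: CHO cells stably overexpressing human ADRB2.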 The procedure, abridged:
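CHO cells stably over-expressing ADRB2 were plated overnight at 37C, then dosed with compounds plus a stimulation mix containing 100uM IBMX and 25uM Ro-20-1724 for 0.5hr at room temperature. cAMP was measured by HTRF competition, 1hr.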

The nature of experiment [18]: p53 small molecule agonists, cell-based qHTS assay with human liver microsomes (AID 1963577).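 For activation: p53 response element beta-lactamase reporter cells with liver microsomes plus NADPH.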 Note: potency is the fitted concentration of half-maximal effect. The essentials:
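With metabolic activation: human liver microsomes (0.5 mg/mL final) plus NADPH (0.5 mg/mL final) added alongside compounds to p53RE-bla cells; 16 h 37 C exposure; beta-lactamase read by LiveBLAzer fluorescence.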

Experiment [19] in a line: cAMP Responsive Elements (CRE) small molecule agonists, cell-based qHTS assay (AID 1963590). The procedure, abridged: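 HEK 293T CRE-bla, 2,000 cells/well, 18 h preincubation 37 C/5% CO2; cpds (DMSO) pinned, 3 h; LiveBLAzer B/G FRET substrate, 2 h RT.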
Experiment [20] can be described thus: cAMP Responsive Elements (CRE) small molecule antagonists, cell-based qHTS assay (AID 1963591; active = well fitted inhibition curve with a large enough effect in the signal ratio in the repeat runs, not every such curve was filed as active; the % refers to the signal ratio). The procedure, abridged: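 Beta-lactamase reporter read by FRET substrate (LiveBLAzer B/G) after 2 h at room temperature. CRE-bla HEK293T cells had received compound plus 0.25 uM (final) NKH477 for 3 h at 37 °C.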

Values without a mark were called inactive. Records with an inconclusive call do not appear. Active and inactive are the calls of the source. Unless noted, calls come from the whole dose curve.

KiSS-1 receptor (Homo sapiens), sequence (Q969F8 whole entry, looked up): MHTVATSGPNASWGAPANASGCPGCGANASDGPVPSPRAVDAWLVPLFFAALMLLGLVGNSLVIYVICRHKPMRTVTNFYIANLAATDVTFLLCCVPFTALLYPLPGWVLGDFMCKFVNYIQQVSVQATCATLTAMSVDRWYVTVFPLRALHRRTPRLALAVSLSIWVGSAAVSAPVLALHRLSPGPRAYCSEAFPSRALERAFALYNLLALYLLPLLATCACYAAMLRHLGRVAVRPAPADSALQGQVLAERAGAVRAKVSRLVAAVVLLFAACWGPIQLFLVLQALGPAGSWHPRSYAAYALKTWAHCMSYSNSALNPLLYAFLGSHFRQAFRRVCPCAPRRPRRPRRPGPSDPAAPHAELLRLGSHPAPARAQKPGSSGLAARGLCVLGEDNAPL
Muscarinic acetylcholine receptor M1 (Homo sapiens), sequence (P11229 whole entry, looked up): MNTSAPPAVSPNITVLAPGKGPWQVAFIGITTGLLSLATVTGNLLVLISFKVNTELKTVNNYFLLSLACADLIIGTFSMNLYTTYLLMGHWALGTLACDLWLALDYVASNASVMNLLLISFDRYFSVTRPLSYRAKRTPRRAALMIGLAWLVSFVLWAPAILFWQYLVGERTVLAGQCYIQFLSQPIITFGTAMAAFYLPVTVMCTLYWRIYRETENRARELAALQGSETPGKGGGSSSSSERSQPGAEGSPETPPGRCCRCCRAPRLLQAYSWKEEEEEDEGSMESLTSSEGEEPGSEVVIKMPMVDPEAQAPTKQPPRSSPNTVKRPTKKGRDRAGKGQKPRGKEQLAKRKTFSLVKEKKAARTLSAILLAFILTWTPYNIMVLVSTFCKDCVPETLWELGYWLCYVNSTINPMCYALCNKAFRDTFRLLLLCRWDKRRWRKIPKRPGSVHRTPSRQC
D(2) dopamine receptor (Homo sapiens), sequence (P14416 whole entry, looked up): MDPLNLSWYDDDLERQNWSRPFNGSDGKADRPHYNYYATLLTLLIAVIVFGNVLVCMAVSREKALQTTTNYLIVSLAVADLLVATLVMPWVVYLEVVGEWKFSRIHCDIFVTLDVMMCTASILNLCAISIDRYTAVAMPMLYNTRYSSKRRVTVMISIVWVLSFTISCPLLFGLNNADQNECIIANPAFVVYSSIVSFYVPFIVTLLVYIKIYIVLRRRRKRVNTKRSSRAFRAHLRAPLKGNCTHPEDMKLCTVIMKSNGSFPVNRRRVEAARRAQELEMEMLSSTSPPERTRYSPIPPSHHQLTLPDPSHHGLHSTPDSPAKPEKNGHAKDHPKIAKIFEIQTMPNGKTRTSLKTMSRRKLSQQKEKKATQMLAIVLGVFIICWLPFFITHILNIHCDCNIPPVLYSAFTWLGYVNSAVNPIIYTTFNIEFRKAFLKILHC
Gonadotropin-releasing hormone receptor (Homo sapiens), sequence (P30968 whole entry, looked up): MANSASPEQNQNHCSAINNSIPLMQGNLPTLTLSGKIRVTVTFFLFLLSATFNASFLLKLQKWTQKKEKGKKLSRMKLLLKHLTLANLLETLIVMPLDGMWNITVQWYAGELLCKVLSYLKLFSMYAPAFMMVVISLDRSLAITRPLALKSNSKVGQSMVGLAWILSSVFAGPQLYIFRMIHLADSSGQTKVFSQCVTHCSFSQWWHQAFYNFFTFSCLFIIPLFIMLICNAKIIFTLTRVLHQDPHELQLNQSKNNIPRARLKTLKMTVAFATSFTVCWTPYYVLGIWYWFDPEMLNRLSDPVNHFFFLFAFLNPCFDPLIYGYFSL
5-hydroxytryptamine receptor 2A (Homo sapiens), sequence (P28223 whole entry, looked up): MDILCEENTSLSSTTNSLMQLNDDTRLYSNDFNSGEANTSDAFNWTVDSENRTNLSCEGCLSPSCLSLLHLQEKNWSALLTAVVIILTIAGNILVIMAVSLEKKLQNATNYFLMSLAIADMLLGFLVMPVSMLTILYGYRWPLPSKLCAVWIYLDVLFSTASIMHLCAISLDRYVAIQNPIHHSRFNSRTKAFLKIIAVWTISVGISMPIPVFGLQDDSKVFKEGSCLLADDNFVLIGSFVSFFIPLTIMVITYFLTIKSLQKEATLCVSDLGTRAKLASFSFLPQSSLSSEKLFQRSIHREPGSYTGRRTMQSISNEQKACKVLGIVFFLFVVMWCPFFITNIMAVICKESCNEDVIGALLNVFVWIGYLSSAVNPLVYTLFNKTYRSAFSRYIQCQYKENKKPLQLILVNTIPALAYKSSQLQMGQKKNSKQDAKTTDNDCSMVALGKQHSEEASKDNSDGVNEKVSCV
Beta-2 adrenergic receptor (Homo sapiens), sequence (P07550 whole entry, looked up): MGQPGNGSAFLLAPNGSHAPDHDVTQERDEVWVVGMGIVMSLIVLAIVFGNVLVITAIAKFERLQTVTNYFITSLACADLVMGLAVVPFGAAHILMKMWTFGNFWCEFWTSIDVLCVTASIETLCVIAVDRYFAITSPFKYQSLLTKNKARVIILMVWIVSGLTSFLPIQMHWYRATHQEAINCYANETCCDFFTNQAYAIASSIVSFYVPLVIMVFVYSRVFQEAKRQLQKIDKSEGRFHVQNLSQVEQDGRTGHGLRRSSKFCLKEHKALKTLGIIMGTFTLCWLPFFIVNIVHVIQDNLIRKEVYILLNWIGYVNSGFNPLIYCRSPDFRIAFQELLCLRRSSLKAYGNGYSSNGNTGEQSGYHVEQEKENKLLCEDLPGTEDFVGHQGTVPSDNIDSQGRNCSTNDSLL

As to `C[C@]12Cc3cn[nH]c3C[C@@H]1CC[C@@H]1[C@@H]2CC[C@@]2(C)[C@H]1CC[C@]2(C)O`, the Potency in experiment [1] is 29.8 µM (active). For the same compound, the Potency result in [2], in experiment [3], in experiment [4], in experiment [5], in experiment [6] and in experiment [7] was “inactive” in each case. The Potency result in [8], in experiment [9], in experiment [10], in experiment [11] and in experiment [12] was “inactive” throughout.

Turning to `CC(C)(C)OC(=O)c1ncn2c1[C@@H]1CCCN1C(=O)c1c(Br)cccc1-2`, the Potency result in experiment [1], in [2], in experiment [3], in experiment [4], in experiment [6] and in experiment [7] was “inactive” each time. Also, the Potency entry in [8], in experiment [13], in [14], in [15], in [16] and in experiment [10] was “inactive” throughout. The Potency entry in [17], in experiment [11] and in experiment [12] was “inactive” in each case.

For the compound `CCOP(=S)(OCC)SCS(=O)(=O)C(C)(C)C`, the Potency result in [1], in [2], in [3], in experiment [4], in [6] and in experiment [8] was “inactive” throughout. For the same compound, the Potency entry in experiment [9], in experiment [13], in experiment [14], in experiment [15], in [16] and in [19] was “inactive” each time. Besides, the Potency result in experiment [20], in experiment [10], in experiment [11] and in [12] was “inactive” each time. In addition, in experiment [18], the Potency was 1.82 µM (active).

Consider `O=[N+]([O-])c1cccc2cccnc12`, for which the Potency entry in experiment [1], in [2], in experiment [3], in experiment [4], in [5] and in experiment [6] was “inactive” throughout. Moreover, the Potency entry in experiment [7], in experiment [8], in experiment [9], in experiment [13], in experiment [14] and in experiment [15] was “inactive” each time. Moreover, the Potency result in [16], in [19], in experiment [20], in experiment [17], in experiment [11] and in experiment [12] was “inactive” in each case.

On to `IC(I)=C(I)I`, for which the Potency in [1] was 27.3 µM (active); in experiment [6] it was 16.2 µM (active); in [12], 54.5 µM (active). In addition, the Potency result in experiment [2], in [3], in experiment [4], in [18], in experiment [13] and in experiment [14] was “inactive” in each case. For the same compound, the Potency entry in experiment [15] is “inactive”.

For `C#CCC1=C(C)C(OC(=O)C2C(C=C(C)C)C2(C)C)CC1=O` (stereo unspecified), the Potency entry in experiment [1], in [2], in experiment [3], in experiment [4], in [6] and in experiment [7] was “inactive” throughout. Also, the Potency result in [8], in experiment [13], in [14], in experiment [16], in experiment [10] and in [11] was “inactive” throughout. The Potency in experiment [15] was 11.8 µM (active).

Take `CC(=O)[O-].CC(=O)[O-].[Co+2]`: the Potency entry in [1], in experiment [2], in [3], in [4], in [6] and in experiment [7] was “inactive” throughout. The Potency entry in experiment [8], in [13], in [14], in experiment [15], in experiment [16] and in experiment [19] was “inactive” throughout. The Potency result in experiment [20], in experiment [10], in experiment [17] and in experiment [11] was “inactive” in each case.

Consider `CCOP(=S)(Oc1cnc(C(C)(C)C)nc1)OC(C)C` (stereo unspecified), for which the Potency entry in [1], in experiment [2], in experiment [3], in experiment [4], in experiment [6] and in [7] was “inactive” throughout. The Potency entry in experiment [8], in [9], in experiment [13], in experiment [14], in [15] and in [16] was “inactive” each time. Further, the Potency result in experiment [10], in experiment [11] and in experiment [12] was “inactive” in each case.

On to `O=[N+]([O-])c1cccc(CCl)c1`, for which the Potency entry in experiment [1], in experiment [2], in [3], in [4], in experiment [6] and in experiment [7] was “inactive” each time. In addition, the Potency result in experiment [8], in experiment [13], in experiment [14], in [15], in experiment [16] and in experiment [19] was “inactive” in each case. Besides, the Potency entry in experiment [20], in experiment [10] and in experiment [12] was “inactive” throughout.
